Compound activity: PubChem BioAssay, National Center for Advancing Translational Sciences (NCATS)
HT1080NT lethal – kills 2HG-producing HT-1080-NT fibrosarcoma cells; HT-1080-NT fibrosarcoma viability, CellTiter-Glo ATP luminescence, 48 h; AID 686970; Potency, µM (doses to about 46.1 µM), inactives show at the highest dose activity, negative = less viability, most hits filed as cytotoxic; 1.6% of 360,000 active;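 further: NT is the 2HG producing partner of a matched IDH1 knockdown line; potency means the concentration at half of the fitted maximal effect; 0% = DMSO-treated cells and -100% = media-only wells without cells; nearly all actives have a fitted effect of over 55% in size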
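Compounds were tested in concentration-response format on HT-1080-NT cells for 48 hours at 37 degrees C. Cell viability came from CellTiter-Glo luminescence; curves were classified by r2, response magnitude and activity.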
HT1080 IDH1KD tx – HT-1080 IDH1 knockdown cell toxicity (counter line) | HT-1080 IDH1 knockdown viability, ATP luminescence, 48 h | Potency, µM (doses to about 46.1 µM), without a hit: at the top dose activity, negative = toxicity, actives largely listed as cytotoxic | 2% of 360,000 active | AID 686971;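 further: potency means the concentration at half of the fitted maximal effect; 0% = DMSO wells and -100% = cell-free medium wells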
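CellTiter-Glo luminescence after 48 h compound exposure at 37 degrees C of IDH1-knockdown HT-1080 cells in 5% FBS RPMI. %Activity scaled between DMSO wells and cell-free media wells, with curves fitted and assigned curve classes.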
DT40 TDP1 no CPT – qHTS for Inhibitors of human tyrosyl-DNA phosphodiesterase 1 (TDP1): qHTS in cells in absence of CPT | DT40 Tdp1-/- hTDP1 cells, no CPT, ATP luminescence, 48 h | Potency, µM (titrated, usually from 46.2 µM), for inactives: at the top dose activity change, negative = growth inhibition, hits mostly inhibitors | 15% of 420,000 active | AID 686978, 2013; further: potency means the concentration at half of the fitted maximal effect; nearly all actives have a fitted effect of over 55% in size
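Cells were dispensed at 400 per well, compounds added by pin tool, plates incubated ≥48 hr at 37 °C, then CellTiter-Glo added for 30 min at room temperature before luminescence reading. Line: DT40 Tdp1-/- complemented with hTDP1; camptothecin omitted.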
DT40 TDP1 CPT – growth inhibition of DT40 Tdp1-/-;hTDP1 cells with camptothecin (screen for TDP1 inhibitors); chicken DT40 Tdp1-/-;hTDP1 cells + 20 nM CPT, ATP luminescence, 48 h; 12% of 420,000 active; AID 686979; Potency, µM (titrated, usually from 46.2 µM), for the others: top-dose activity change, negative = growth inhibition, hits mostly inhibitors; further: potency means the concentration at half of the fitted maximal effect; nearly all actives have a fitted effect of over 55% in size
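Cell growth measured by CellTiter-Glo luminescence after a minimum 48 h, 37 C compound exposure with 20 nM CPT in Tdp1-knockout DT40 cells stably expressing hTDP1, seeded 400/well; qHTS titration format.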
ELG1 DNA repair – blocks ELG1-dependent DNA repair in HEK293T cells | HEK293T ELG1-luciferase reporter, luminescence, 16 h; DNA damage induced by 5-fluorouridine | Potency, µM (series often up to 46.1 µM), inactives show top-dose activity change, negative = inhibition, hits mostly inhibitors | 2.3% of 330,000 active; further: potency means the concentration at half of the fitted maximal effect; nearly all actives have a fitted effect of over 55% in size
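Step one: seed 2,000 cells per well. Step two: pin-transfer compound or DMSO alongside 5-fluorouridine. Step three: incubate 16 hr, 37 °C, 5% CO2. Step four: add ONE-Glo, wait 30 min, read luminescence.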
IL1B secr inh – inhibitors of inflammasome signaling (IL-1 beta secretion). 4.7% of 360,000 active. activity change, % at 57.5 µM. THP-1 LPS/ATP IL-1B secretion, AlphaLISA, 16 h; stronger effect = lower value; in the data active means activity change below about -50%; inconclusive means mostly about -30% to -49%
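Secreted IL-1B measured by AlphaLISA bead assay after 16 h compound exposure of THP-1 cells; compounds (final up to 57.5 uM) added 1 h before LPS (250 ng/mL) and ATP (1.25 mM) stimulation; lower signal means less secretion.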
Numbers without * were called inactive; [ ] = another dose, or the depositor's remark. In the library only some 19% were active in any assay of this set; here they are far more common. Unless noted, the call rests on the fitted dose curve; in most records, active means well fitted curve in the direction sought with a large enough effect; inconclusive means small, poorly fitted or top-dose-only effect, or another doubt; inactive means no such curve, though single readings can be large; an effect the other way counts as inactive or inconclusive. Unless noted, on the % scale 0 is the no-effect control and ±100 the full control effect.

CC(=O)c1ccc(N2C(=O)N(CC(=O)c3ccc(F)cc3)c3ccccc3S2(=O)=O)cc1 was read as DT40 TDP1 no CPT inconclusive and DT40 TDP1 CPT -22.9%.
Screening Clc1ccc(OCCN2CCN(c3ncnc4sccc34)CC2)cc1 returned HT1080NT lethal 4.1%, HT1080 IDH1KD tx 23.1µM*, DT40 TDP1 no CPT 0.581µM*, DT40 TDP1 CPT 0.581µM*, ELG1 DNA repair inconclusive and IL1B secr inh -8.1.
C=C1C2CC[C@]3(CCC4[C@@]5(C)CCC[C@@]4(CN(CCO)C5)[C@@H]3C2)[C@@H]1O (some centres undefined) was read as DT40 TDP1 no CPT -4.7%[9.04 µM] and DT40 TDP1 CPT -8.7%[9.04 µM].
Screening O=C(N/N=C\c1ccc(F)cc1)c1ccc(F)cc1 returned HT1080NT lethal 26.9%, HT1080 IDH1KD tx 20.8%, DT40 TDP1 no CPT 3.3%, DT40 TDP1 CPT 11.7%, ELG1 DNA repair inconclusive and IL1B secr inh 0.0.
CN1C(=O)C(O)(CC(=O)c2ccccn2)c2cc(Br)ccc21 (centres undefined) was read as HT1080NT lethal inconclusive, HT1080 IDH1KD tx -21.0%, DT40 TDP1 no CPT 5.17µM*, DT40 TDP1 CPT 5.8µM*, ELG1 DNA repair 1.0% and IL1B secr inh 85.7.
`NC(N)=NN=C(c1ccc(F)cc1)c1ccc(C(F)(F)F)cc1` gave HT1080NT lethal 2.91µM*, HT1080 IDH1KD tx 7.31µM*, DT40 TDP1 no CPT 2.31µM*, DT40 TDP1 CPT 2.59µM* and IL1B secr inh -104.4*.
`Cc1ccc(-n2ncc3c(=O)n(Cc4ccccc4C)cnc32)cc1C` gave DT40 TDP1 no CPT inconclusive and DT40 TDP1 CPT -8.1%.
CCC(C)(C(=O)NC1CCCC1)N(Cc1cccs1)C(=O)c1ccc2c(c1)OCO2 (centres undefined) was read as HT1080NT lethal -1.9%, HT1080 IDH1KD tx -13.4%, DT40 TDP1 no CPT 20.6µM*, DT40 TDP1 CPT 18.4µM*, ELG1 DNA repair -2.9% and IL1B secr inh -14.1.
CN(C)S(=O)(=O)c1ccc(C(=O)Nc2nnc(SCc3cccc(F)c3)s2)cc1 was read as HT1080NT lethal -0.1%, HT1080 IDH1KD tx 2.2%, DT40 TDP1 no CPT -5.4%, DT40 TDP1 CPT -14.9%, ELG1 DNA repair -15.7% and IL1B secr inh -6.1.
`O=C(NCc1ccccc1Cl)c1ccc2c(c1)N(Cc1ccccc1)CCS2` gave DT40 TDP1 no CPT 18.4µM* and DT40 TDP1 CPT 13µM*.
CCOc1ccc(C(=O)/C=C/c2cn(CN3CCN(C)CC3)c3ccccc23)cc1 was read as HT1080NT lethal -28.0%, HT1080 IDH1KD tx inconclusive, DT40 TDP1 no CPT inconclusive, DT40 TDP1 CPT -20.0%, ELG1 DNA repair inconclusive and IL1B secr inh -20.6.
For Cc1ccc(S(=O)(=O)NC(=O)C2(C)CCN2C(=O)Cc2ccc(-c3ccccc3)cc2)cc1 (centres undefined) the results were HT1080NT lethal -7.8%, HT1080 IDH1KD tx 2.9%, DT40 TDP1 no CPT 2.0%, DT40 TDP1 CPT 11.6% and IL1B secr inh 7.4.
`COc1ccc(NS(=O)(=O)c2c(C)cc(C)cc2C)cc1` gave HT1080NT lethal -28.4%, HT1080 IDH1KD tx -29.2%, DT40 TDP1 no CPT inconclusive, DT40 TDP1 CPT inconclusive, ELG1 DNA repair inconclusive and IL1B secr inh -7.3.
Cc1ccc(C)c(OCC(=O)NC2CCCCCC2)c1 was read as HT1080NT lethal -11.7%, HT1080 IDH1KD tx -23.9%, DT40 TDP1 no CPT inconclusive, DT40 TDP1 CPT -28.4%, ELG1 DNA repair 0.0% and IL1B secr inh -65.5*.
`COc1ccc(-c2csc3nc(C)nc(N4CCCCC4)c23)cc1OC` gave HT1080NT lethal 16.4µM*, HT1080 IDH1KD tx inconclusive, DT40 TDP1 no CPT 14.6µM*, DT40 TDP1 CPT inconclusive, ELG1 DNA repair inconclusive and IL1B secr inh -11.0.
